The record followed here is PubChem BioAssay (NCI).

The nature of the test: NCI Yeast Anticancer Drug Screen. Data for the cln2 rad14 strain (AID 165).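 Further: 0% = growth equal to vehicle treated cultures.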 Particulars: S. cerevisiae cln2 rad14 strain, hits give high values. As for the experimental part: Growth inhibition of yeast strains with defined genetic alterations is measured as a screen for potential anti-cancer activity. Selected strains with alterations in DNA damage repair or cell cycle control were exposed to compounds and growth inhibition was measured relative to vehicle treated controls. The strain used in this assay is cln2 rad14

[1] abbreviates: at 5.0 µM (retest, dose inferred, filed as 0.5).
Where [2] appears, read: at 50.0 µM (retest, dose inferred, filed as 5.0).

This is part of a sample that, as a whole, favours compounds with a hit. Of some 79,000 tested, about 15% had one in any assay. A number with no mark means an inactive call. Activity calls are given as the source filed them. No stated cut-off is given here; in the data, active means growth inhibition above about 70%; inactive means the rest.

On to `CC1CCN(CCC(=O)c2ccc(Cl)cc2)CC1`, for which the growth inhibition by setting is: under setting [1], 14%; under setting [2], 45%; (at 50.0 µM) 73.6% (active).

With `O=C(O)c1ccccc1NC(=S)c1ccccc1`, the growth inhibition was 27% under setting [1], 54% under setting [2] and 1% (at 50.0 µM).

Take `COC(=O)c1ccc(NCC2=CC(=O)C=CC2=O)cc1O`: the growth inhibition is, setting by setting: under setting [1], 36%; under setting [2], 93% (active); (at 50.0 µM) 89.9% (active).

Turning to `Cc1cc(I)ccc1N`, the growth inhibition was 46% under setting [1], 93% (active) under setting [2] and 62.1% (at 50.0 µM).

`N#CN1C2CCC1CC(=O)C2`: the growth inhibition is 50% under setting [1], 34% under setting [2] and 74.8% (active) (at 50.0 µM).

As to `O=[n+]1c2ccc(Cl)cc2n([O-])c2ccc(Cl)cc21`, the growth inhibition reads like this: under setting [1], -10%; under setting [2], -13%; (at 50.0 µM) -74.2%.

On to `Cc1cccc2c(C(O)CBr)cc(-c3ccc(Cl)cc3)nc12` (configuration not stated), for which the growth inhibition is, setting by setting: under setting [1], -10%; under setting [2], 95% (active); (at 50.0 µM) 92.8% (active).

As to `C=C(CN(C)C)C(=O)c1cc(C)ccc1C`, the growth inhibition is 7% under setting [1], 99% (active) under setting [2] and 99.2% (active) (at 50.0 µM).

On to `CN1Cc2ccccc2/C=C\c2ccccc21`, for which the growth inhibition reads like this: under setting [1], -57%; under setting [2], 18%; (at 50.0 µM) -30.4%.

`N#CC(C(=O)Nc1ccccc1)C1=C(Cl)C(=O)c2ccccc2C1=O` (configuration not stated): the growth inhibition is 53% under setting [1], 98% (active) under setting [2] and 91.8% (active) (at 50.0 µM).

Take `CN(N=O)N1C(=O)SCC(c2ccccc2)(c2ccccc2)C1=O`: the growth inhibition runs as follows: under setting [1], -26%; under setting [2], 16%; (at 50.0 µM) 10.7%.

Consider `NC(=S)N/N=C\c1nccc2ccccc12`, for which the growth inhibition was -99% under setting [1], 97% (active) under setting [2] and 97.5% (active) (at 50.0 µM).

`FC(F)(F)c1nc2nc(Cl)c(Cl)nc2n1CCCN1CCOCC1`: the growth inhibition is -16% under setting [1], 54% under setting [2] and -1.1% (at 50.0 µM).

Turning to `S=C(Nc1ccc(Cl)c(Cl)c1)SCc1ccc2c(c1)OCO2`, the growth inhibition by setting is: under setting [1], 5%; under setting [2], 97% (active); (at 50.0 µM) 87.6% (active).
